Activity calls are given as the source filed them.
What was measured:
[1] = test system: PRMT1 (protein arginine N-methyltransferase 1); test: PRMT1 binders on small-molecule microarrays, primary screen, biochemical, small-molecule microarray, 635 nm fluorescence (AID 1088); conditions: small-molecule microarray binding, higher = more signal;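 further: binding of Prmt1 protein to compounds spotted on small-molecule microarray slides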
[2] = yeast growth modulation, basal conditions, primary screen, YJM789 clinical isolate, OD600, 24 h (AID 1089);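 further: growth of clinical yeast isolate S. cerevisiae YJM 789 seeded 1000 cells per well; test concentration not given here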; conditions: S. cerevisiae YJM789 growth, higher = more signal, called active from +8 up or from −8 down
[3] = fission yeast growth modulation, primary screen, strain 972, OD600, 24 h, no modulator (AID 1090);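 further: basal condition with compound alone and no growth modifier present; test concentration not given here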; conditions: S. pombe 972 growth, higher = more signal, called active from +8 up or from −8 down
[4] = S. cerevisiae growth modulation with rapamycin, primary screen, strain BY4716, OD600, 96 h (AID 1091); conditions: higher = more signal, called active from +8 up or from −8 down; further: test concentration not given here
[5] = biological target: Torsin-1A-interacting protein 2 (Homo sapiens) (UniProt Q8NFQ8); test: LULL1 binders on small-molecule microarray, primary screen, cell lysate, human LULL1 lysate, 635/667 nm fluorescence (AID 1092); conditions: hLULL1 lysate binding, 635 nm fluorescence, higher = more signal;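 further: probe is lysate of COS7 cells overexpressing human LULL1; score merges per-feature 667 nm fluorescence with signal-to-noise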
[6] = E. coli growth modulation, two-sided OD650, primary screen, E. coli filamentation project, strain DRC41, 24 h (AID 1093); conditions: OD650, 24 h, higher = more signal, called active from +8 up or from −8 down;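 further: MC1000 strain lacking acrAB efflux and sulA so SOS filamentation is blocked; test concentration not given here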
[7] = small-molecule microarray binders of probe aLefty2, primary screen, biochemical, biotinylated probe, 635/667 nm fluorescence (AID 1094); conditions: higher = more signal;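 further: score merges spot fluorescence near 667 nm with spot signal-to-noise ratio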
[8] = test system: Noggin (protein binding on small-molecule microarray); test: Noggin binders on small-molecule microarray, primary screen, biochemical, 635/667 nm fluorescence (AID 1095); conditions: 635 nm fluorescence, higher = more signal;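 further: score merges 667 nm feature fluorescence with signal to noise over triplicate slides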
[9] = biological target: Neurogenic locus notch homolog protein 3 (Homo sapiens) (UniProt Q9UM47); test: NOTCH3 binders on small-molecule microarray, primary screen, biochemical, 635/667 nm fluorescence (AID 1096); conditions: NOTCH3 binding, 635 nm fluorescence, higher = more signal
[10] = small-molecule microarray binders of probe aEGFR, primary screen, biochemical, biotinylated probe, 635/667 nm fluorescence (AID 1097); conditions: higher = more signal;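 further: probe is a biotinylated anti-EGFR antibody binding compounds printed on slides; score combines fluorescence near 667 nm and signal to noise of each spot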

Sequence of Neurogenic locus notch homolog protein 3 (Homo sapiens) (Q9UM47 whole entry, looked up): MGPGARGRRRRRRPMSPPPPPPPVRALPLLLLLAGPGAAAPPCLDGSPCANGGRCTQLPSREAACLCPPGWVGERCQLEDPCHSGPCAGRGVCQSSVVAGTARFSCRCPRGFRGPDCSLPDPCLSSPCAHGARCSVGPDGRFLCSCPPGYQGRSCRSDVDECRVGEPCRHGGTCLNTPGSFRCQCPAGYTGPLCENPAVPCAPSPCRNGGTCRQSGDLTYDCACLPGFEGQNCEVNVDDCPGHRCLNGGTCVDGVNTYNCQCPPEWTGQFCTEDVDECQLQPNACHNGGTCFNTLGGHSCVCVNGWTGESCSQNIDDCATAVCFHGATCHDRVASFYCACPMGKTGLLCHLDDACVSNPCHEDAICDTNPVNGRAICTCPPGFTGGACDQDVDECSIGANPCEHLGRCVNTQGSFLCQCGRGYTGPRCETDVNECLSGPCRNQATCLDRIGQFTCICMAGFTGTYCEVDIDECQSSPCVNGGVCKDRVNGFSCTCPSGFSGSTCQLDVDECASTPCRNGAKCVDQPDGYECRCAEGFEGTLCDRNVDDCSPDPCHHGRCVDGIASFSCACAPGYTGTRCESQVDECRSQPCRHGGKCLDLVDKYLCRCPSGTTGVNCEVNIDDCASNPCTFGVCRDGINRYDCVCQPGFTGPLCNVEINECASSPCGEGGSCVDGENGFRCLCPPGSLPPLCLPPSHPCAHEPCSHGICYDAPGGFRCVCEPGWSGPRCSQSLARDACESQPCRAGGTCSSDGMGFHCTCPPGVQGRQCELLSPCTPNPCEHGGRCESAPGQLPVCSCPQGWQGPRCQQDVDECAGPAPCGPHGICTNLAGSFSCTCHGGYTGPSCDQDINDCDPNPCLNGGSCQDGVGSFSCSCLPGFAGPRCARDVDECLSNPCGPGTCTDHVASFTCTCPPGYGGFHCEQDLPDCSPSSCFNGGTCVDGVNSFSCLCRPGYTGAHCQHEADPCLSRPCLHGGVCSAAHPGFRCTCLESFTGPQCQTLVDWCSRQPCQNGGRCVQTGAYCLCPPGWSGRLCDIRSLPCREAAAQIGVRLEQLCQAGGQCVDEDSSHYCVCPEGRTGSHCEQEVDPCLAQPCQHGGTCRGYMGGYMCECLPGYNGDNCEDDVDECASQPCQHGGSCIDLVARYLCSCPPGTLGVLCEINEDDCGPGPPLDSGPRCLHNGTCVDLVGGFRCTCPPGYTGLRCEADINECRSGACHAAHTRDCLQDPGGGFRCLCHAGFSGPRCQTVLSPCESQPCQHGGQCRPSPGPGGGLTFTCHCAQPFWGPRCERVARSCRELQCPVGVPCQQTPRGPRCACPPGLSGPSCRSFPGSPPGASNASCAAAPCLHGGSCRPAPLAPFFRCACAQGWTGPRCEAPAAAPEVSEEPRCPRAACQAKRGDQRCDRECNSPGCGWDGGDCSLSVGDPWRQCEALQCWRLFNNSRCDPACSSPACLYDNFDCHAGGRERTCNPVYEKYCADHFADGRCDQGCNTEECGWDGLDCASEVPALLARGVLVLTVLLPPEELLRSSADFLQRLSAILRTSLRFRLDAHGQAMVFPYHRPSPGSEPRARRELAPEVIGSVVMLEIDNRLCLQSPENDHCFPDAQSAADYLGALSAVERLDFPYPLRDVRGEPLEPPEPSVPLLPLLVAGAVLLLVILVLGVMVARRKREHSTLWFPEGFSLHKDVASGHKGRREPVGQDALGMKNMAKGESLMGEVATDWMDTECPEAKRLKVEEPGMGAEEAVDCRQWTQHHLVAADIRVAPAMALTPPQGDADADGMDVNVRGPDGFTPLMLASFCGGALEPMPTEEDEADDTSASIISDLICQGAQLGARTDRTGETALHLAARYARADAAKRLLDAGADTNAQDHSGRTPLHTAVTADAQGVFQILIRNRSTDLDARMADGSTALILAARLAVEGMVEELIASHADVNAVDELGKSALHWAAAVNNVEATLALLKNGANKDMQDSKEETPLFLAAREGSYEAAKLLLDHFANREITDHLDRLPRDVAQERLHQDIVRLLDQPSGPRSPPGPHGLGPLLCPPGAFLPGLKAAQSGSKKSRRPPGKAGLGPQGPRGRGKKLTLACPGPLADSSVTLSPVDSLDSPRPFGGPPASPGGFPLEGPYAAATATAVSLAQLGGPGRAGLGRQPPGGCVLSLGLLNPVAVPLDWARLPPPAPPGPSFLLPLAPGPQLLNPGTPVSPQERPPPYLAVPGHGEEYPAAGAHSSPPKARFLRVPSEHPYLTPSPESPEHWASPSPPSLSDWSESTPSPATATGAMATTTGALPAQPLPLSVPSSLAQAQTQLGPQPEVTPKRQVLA
Sequence of Torsin-1A-interacting protein 2 (Homo sapiens) (Q8NFQ8 whole entry, looked up): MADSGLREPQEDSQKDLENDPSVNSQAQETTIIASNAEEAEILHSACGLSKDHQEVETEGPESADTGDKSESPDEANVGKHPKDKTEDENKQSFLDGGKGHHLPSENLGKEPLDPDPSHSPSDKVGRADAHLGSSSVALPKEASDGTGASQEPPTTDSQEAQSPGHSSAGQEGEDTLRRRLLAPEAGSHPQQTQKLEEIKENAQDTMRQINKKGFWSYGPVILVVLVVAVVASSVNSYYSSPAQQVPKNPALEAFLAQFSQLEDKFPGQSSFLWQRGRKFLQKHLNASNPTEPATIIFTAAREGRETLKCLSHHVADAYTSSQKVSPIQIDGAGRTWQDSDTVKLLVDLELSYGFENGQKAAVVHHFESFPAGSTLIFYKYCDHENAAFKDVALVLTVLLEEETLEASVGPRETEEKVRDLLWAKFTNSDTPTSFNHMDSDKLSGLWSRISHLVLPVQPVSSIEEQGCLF

Row | Structure (SMILES) | composite z-score [1] | z-score [2] | z-score [3] | z-score [4] | composite z-score [5] | z-score [6] | composite z-score [7] | composite z-score [8] | composite z-score [9] | composite z-score [10]
1 | CC(C)CNC(=O)[C@@H]1c2ccccc2C(=O)N(Cc2cc(C(F)(F)F)cc(C(F)(F)F)c2)[C@H]1c1ccc(CO)cc1 | 0.457 | 0.976 (inactive) | -0.989 (inactive) | -0.706 (inactive) | 0.557 | -0.381 (inactive) | 0.104 | -0.96 | -0.977 | -0.0682
2 | CCCCC=C[C@@H](NC(=O)c1cccs1)c1ccccc1 | -0.0502 | 0.464 (inactive) | 0.845 (inactive) | 1.72 (inactive) | 2.01 | -0.312 (inactive) | 0.0812 | -0.222 | 0.955 | -0.0746
3 | COCC(=C=CC[C@@H](O)c1ccc(CO)o1)CCO | 0.737 | -3.24 (inactive) | -2.34 (inactive) | -2.27 (inactive) | -0.816 | 1.6 (inactive) | -0.256 | 1.33 | 0.735 | -0.0943
4 | COc1ccc(CCN2C(=O)[C@@]3(Cc4ccccc42)c2ccccc2C(=O)N(Cc2ccccc2Cl)[C@H]3c2ccc(CO)cc2)cc1 | 1.34 | -0.411 (inactive) | -1.51 (inactive) | -1.24 (inactive) | 0.494 | 0.169 (inactive) | -0.126 | -1.05 | -0.981 | -0.169
5 | COC(=O)[C@@]1(Cc2ccccc2)[C@H]2c3cc(C(=O)N(C)C)n(Cc4c(-c5ccccc5)noc4C)c3C[C@H]2CN1C(=O)c1ccccc1 | -0.248 | 0.315 (inactive) | 0.555 (inactive) | 2.84 (inactive) | 2.7 | -1.07 (inactive) | 0.531 | -0.452 | 0.303 | 0.235

From PubChem BioAssay
